Results filed as inconclusive are left out. Active and inactive are the calls of the source. Calls come from the whole dose curve; as a rule, active = well fitted inhibition curve with a large enough effect; inconclusive = small, poorly fitted or top-dose-only effect; inactive = flat fitted curve, though single readings scatter.
Legend:
Assay in all cases: qHTS profiling for inhibitors of Plasmodium falciparum proliferation (AID 504749); note: nearly all actives have a fitted effect of over 60% in size
Conditions in all cases: P. falciparum in erythrocytes, SYBR Green DNA, 72 h; series mostly up to 28.7 µM
CP260 = tested on: CP260
Outline: (§1)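 Quantitative HTS: compounds pinned into medium, infected erythrocytes added (0.3% parasitemia, 2.5% hematocrit), 72 h culture at 37 C under 5% CO2. Saponin/Triton lysis with SYBR Green I, overnight RT, then fluorescence read.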

CP262 = tested on: CP262
Outline: as §1

CP265 = tested on: CP265
Outline: as §1

CP266 = tested on: CP266
Outline: as §1

CP268 = tested on: CP268
Outline: as §1

CP269 = tested on: CP269
Outline: as §1

CP286 = tested on: CP286
Outline: as §1

CP291 = tested on: CP291
Outline: as §1

CP297 = tested on: CP297
Outline: as §1

CP305 = tested on: CP305
Outline: as §1

CP315 = tested on: CP315
Outline: as §1

CP325 = tested on: CP325
Outline: as §1

CP329 = tested on: CP329
Outline: as §1

CP335 = tested on: CP335
Outline: as §1

DFO2036 = tested on: DFO2036
Outline: as §1

DIV14 = tested on: DIV14
Outline: as §1

DIV17 = tested on: DIV17
Outline: as §1

DIV30 = tested on: DIV30
Outline: as §1

Dd2 = tested on: Dd2
Outline: as §1

ECU = tested on: ECU
Outline: as §1

FAB9 = tested on: FAB9
Outline: as §1

GB4 = tested on: GB4
Outline: as §1

HB3 = tested on: HB3
Outline: as §1

ICS = tested on: ICS
Outline: as §1

JCK = tested on: JCK
Outline: as §1

N140 = tested on: N140
Outline: as §1

P93_24 = tested on: P93_24
Outline: as §1

P94_40 = tested on: P94_40
Outline: as §1

PAD = tested on: PAD
Outline: as §1

PC15 = tested on: PC15
Outline: as §1

PC26 = tested on: PC26
Outline: as §1

PC49 = tested on: PC49
Outline: as §1

SC27B = tested on: SC27B
Outline: as §1

TAB109 = tested on: TAB109
Outline: as §1

TAB113 = tested on: TAB113
Outline: as §1

TAB165 = tested on: TAB165
Outline: as §1

W2 = tested on: W2
Outline: as §1

Measured: Potency

C[C@]12CC[C@H]3c4ccc(O)cc4CC[C@@H]3[C@H]1CC[C@@H]2OP(=O)(O)O
inactive: all assays above
